Bioassay records (PubChem)
VP16 counter: Gal4-VP16 reporter inhibition counter-screen; Drosophila S2 Gal4-VP16 UAS-luciferase, luminescence, 20 h; Potency, µM (series often up to 53.6 µM), inactives show at the top dose activity, negative = inhibition, most hits filed as inhibitors; 310,000 compounds, 3.5% hits; AID 2546;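 note: Gal4-VP16 expression switched on by copper sulfate through the metallothionein promoter; nearly all actives have a fitted effect of over 50% in size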
RORgamma inh: ROR gamma (mouse) transcription inhibition; Drosophila S2 Gal4-RORgamma UAS-luciferase reporter, 20 h; 310,000 compounds, 5.4% hits; P51450; Potency, µM (series often up to 53.6 µM), without a hit: at the top dose activity change, negative = inhibition, hits mostly inhibitors; note: nearly all actives have a fitted effect of over 60% in size
Target sequence (P51450 whole entry, looked up, the tested form may be a part): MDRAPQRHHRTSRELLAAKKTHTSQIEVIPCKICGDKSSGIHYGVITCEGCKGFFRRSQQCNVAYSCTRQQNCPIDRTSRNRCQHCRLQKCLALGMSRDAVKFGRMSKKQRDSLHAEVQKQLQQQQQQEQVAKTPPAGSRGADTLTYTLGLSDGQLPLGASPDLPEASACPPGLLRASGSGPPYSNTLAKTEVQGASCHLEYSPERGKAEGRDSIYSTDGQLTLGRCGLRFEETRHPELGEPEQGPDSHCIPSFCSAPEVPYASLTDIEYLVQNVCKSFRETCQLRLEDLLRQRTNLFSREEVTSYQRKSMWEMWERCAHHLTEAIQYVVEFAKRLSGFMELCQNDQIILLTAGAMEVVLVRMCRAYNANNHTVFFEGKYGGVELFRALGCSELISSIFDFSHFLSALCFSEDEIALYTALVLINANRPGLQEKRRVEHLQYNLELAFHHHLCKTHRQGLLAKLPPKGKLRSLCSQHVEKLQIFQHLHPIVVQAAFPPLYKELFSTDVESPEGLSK
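Schneider cells (Drosophila), stable Gal4 DBD–ROR gamma + UAS-luc; 1 hr cmpd preincubation; Cu2+ induction 700 uM final; 20 hr ambient; luminescence.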
TDP1 inh: inhibitors of human tyrosyl-DNA phosphodiesterase TDP1; recombinant TDP1, AlphaScreen DNA substrate cleavage; Potency, µM (series often up to 130 µM), inactives show at the top dose activity change, negative = inhibition, actives largely listed as inhibitors; 350,000 compounds, 0.28% hits; note: nearly all actives have a fitted effect of over 40% in size
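Signal: AlphaScreen proximity between streptavidin donor and anti-FITC acceptor beads on intact substrate. Reaction: Tdp1 1 nM, substrate 15 nM final, 5 min RT after 15 min compound preincubation.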
TDP1 cell CPT: growth inhibition of DT40 Tdp1-/-;hTDP1 cells with camptothecin (screen for TDP1 inhibitors); chicken DT40 Tdp1-/-;hTDP1 cells + 20 nM CPT, ATP luminescence, 48 h; Potency, µM (top dose mostly 46.2 µM), for inactives: top-dose activity change, negative = growth inhibition, usual class: inhibitors; 420,000 compounds, 12% hits; AID 686979; note: nearly all actives have a fitted effect of over 55% in size
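Chicken DT40 Tdp1-/- cells complemented with human TDP1, 400 cells/well, exposed to compounds plus 20 nM camptothecin for at least 48 h at 37 C; viability read as ATP content by CellTiter-Glo luminescence.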
TDP1 cell noCPT: qHTS for Inhibitors of human tyrosyl-DNA phosphodiesterase 1 (TDP1): qHTS in cells in absence of CPT. DT40 Tdp1-/- hTDP1 cells, no CPT, ATP luminescence, 48 h. Potency, µM (top dose mostly 46.2 µM), inactives show at the top dose activity change, negative = growth inhibition, most hits filed as inhibitors. 420,000 compounds, 15% hits; note: nearly all actives have a fitted effect of over 55% in size
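Growth kinetics read by CellTiter-Glo luminescence after ≥48 hr at 37 °C. Cells: DT40 Tdp1-/- stably carrying human TDP1, 400 per well, compound exposure in the absence of CPT (DMSO vehicle).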
Starred values were filed as active, the others as inactive. Only some compounds are listed: those with a hit (about 19% of all), similar ones and a draw of the others. Calls come from the whole dose curve; as a rule, active = well fitted curve in the direction sought with a large enough effect; inconclusive = small, poorly fitted or top-dose-only effect, or another doubt; inactive = no such curve, though single readings can be large; an effect the other way counts as inactive or inconclusive. % is set by controls: 0 for no effect and ±100 for the full control effect; potency is the fitted concentration of half-maximal effect.

For Cc1cc(C)n2nc(-c3cnn(C)c3C(F)(F)F)c(Cl)c2n1 the results were VP16 counter 5.3%, RORgamma inh -4.4%, TDP1 inh 2.0%, TDP1 cell CPT -24.5% and TDP1 cell noCPT -13.9%.
Screening CCOC(=O)c1ccccc1NC(=O)CN1CCCN(Cc2cc(C)ccc2C)S1(=O)=O returned TDP1 inh 2.8%, TDP1 cell CPT 20.6µM* and TDP1 cell noCPT 20.6µM*.
For C/C(CC(=O)Nc1ccc(C)c(Cl)c1)=N\NC(=O)Cc1ccccc1 the results were VP16 counter inconclusive, RORgamma inh inconclusive, TDP1 inh 2.7%, TDP1 cell CPT -12.1% and TDP1 cell noCPT -28.4%.
`CC(C)(CNS(=O)(=O)c1ccc(Cl)cc1)N1CCCCC1` gave VP16 counter -8.2%, RORgamma inh -7.0%, TDP1 inh -1.0%, TDP1 cell CPT -15.8% and TDP1 cell noCPT -5.1%.
`CC(=O)c1ccc(NC(=O)c2ccc(C)c(S(=O)(=O)N3CCOCC3)c2)cc1` gave VP16 counter 7.2%, RORgamma inh 1.6%, TDP1 inh 2.7%, TDP1 cell CPT 1.4% and TDP1 cell noCPT inconclusive.
`CNC(=O)NC(=O)CSc1nc(-c2cccs2)c(C#N)c(=O)[nH]1` gave VP16 counter 3.5%, RORgamma inh -4.1%, TDP1 inh 0.0%, TDP1 cell CPT 18.0% and TDP1 cell noCPT 6.8%.
Screening COCCn1c(=N)c(C(=O)NCCc2ccc(OC)cc2)cc2c(=O)n3cccc(C)c3nc21 returned VP16 counter 3.7%, RORgamma inh -16.6%, TDP1 inh -5.2%, TDP1 cell CPT 23.1µM* and TDP1 cell noCPT 29.1µM*.
Nc1cccc(-n2nnnc2CN2CCOCC2)c1 was read as VP16 counter -14.4%, RORgamma inh 3.1%, TDP1 inh 1.2%, TDP1 cell CPT inconclusive and TDP1 cell noCPT 16.4µM*.
CCN1C(=S)SC(=O)C1=C1C=C(C)N(Cc2ccco2)C(C)=C1 was read as VP16 counter inconclusive, RORgamma inh 1.5%, TDP1 inh 11.3%, TDP1 cell CPT 4.61µM* and TDP1 cell noCPT 5.17µM*.
Screening CCCOc1ccc(/C(O)=C2/C(=O)C(=O)N(CCCOC)C2c2cccnc2)cc1 (centres undefined) returned VP16 counter 18.2%, RORgamma inh 41.3%, TDP1 inh 0.0%, TDP1 cell CPT 5.1% and TDP1 cell noCPT -13.2%.
`Cc1ccc(S(=O)(=O)Nc2n[nH]nc2C(=O)NC2CCCCC2)cc1` gave VP16 counter 8.1%, RORgamma inh 9.1%, TDP1 inh 0.0%, TDP1 cell CPT -0.5% and TDP1 cell noCPT 2.8%.
For Cc1cc(CNC(=O)C2(C(F)(F)F)C/C(=C\CCO)CCCO2)nn1C (centres undefined) the results were VP16 counter -10.5%, RORgamma inh 26.7%, TDP1 inh 8.5%, TDP1 cell CPT 14.7% and TDP1 cell noCPT -1.7%.
`Cc1ccccc1CN(c1ccc(C(=O)Nc2cccnc2)cc1)S(C)(=O)=O` gave VP16 counter -0.9%, RORgamma inh 18.2%, TDP1 inh 5.6%, TDP1 cell CPT -10.1% and TDP1 cell noCPT -1.1%.
Screening CN1CCC(OC(=O)Cc2ccc(Cl)cc2)CC1 returned VP16 counter 3.5%, RORgamma inh -2.9%, TDP1 inh 0.0%, TDP1 cell CPT 2.1% and TDP1 cell noCPT 6.8%.
For CN(C(=O)CSc1ncnc2ccccc12)C1CCCCC1 the results were TDP1 inh 2.2%, TDP1 cell CPT -4.8% and TDP1 cell noCPT -15.4%.
COc1ccc(Cn2ccc3nc(C)c(C(=O)Nc4ccc(OC(F)(F)F)cc4)cc3c2=O)cc1 was read as TDP1 inh -0.6%, TDP1 cell CPT inconclusive and TDP1 cell noCPT inconclusive.
COc1ccc(NC(=O)c2cc(-c3cc(C)cc(F)c3)n[nH]2)cc1OC was read as TDP1 cell CPT 25.9µM* and TDP1 cell noCPT inconclusive.
For Fc1ccccc1C1CC(c2ccco2)=Nc2ccccc2S1 (centres undefined) the results were VP16 counter 2.2%, RORgamma inh 4.5%, TDP1 cell CPT inconclusive and TDP1 cell noCPT 13µM*.
`Clc1ccc(-c2nc3cnccn3c2Nc2ccc3c(c2)OCO3)cc1` gave VP16 counter -1.6%, RORgamma inh inconclusive, TDP1 inh 12.0%, TDP1 cell CPT inconclusive and TDP1 cell noCPT 20.6µM*.
`Cc1ccc(S(=O)(=O)N(C)C[C@@H]2Oc3c(NS(C)(=O)=O)cccc3C(=O)N([C@H](C)CO)C[C@@H]2C)cc1` gave TDP1 inh 1.3%, TDP1 cell CPT -0.7% and TDP1 cell noCPT -1.9%.
Screening Cc1ccnc(NC(=O)Cc2ccc(-c3ccccc3)cc2)c1 returned VP16 counter inconclusive, RORgamma inh 11.2µM*, TDP1 inh 0.3%, TDP1 cell CPT inconclusive and TDP1 cell noCPT inconclusive.
For CCOC(=O)C(C)Sc1nc(-c2ccccc2)nc2ccc(F)cc12 (centres undefined) the results were VP16 counter 0.1%, RORgamma inh 21.9%, TDP1 inh 2.1%, TDP1 cell CPT inconclusive and TDP1 cell noCPT inconclusive.
`CC(C)Cn1c(N)c(C(=O)COC(=O)c2ccc3c(c2)OCCO3)c(=O)n(C)c1=O` gave VP16 counter 1.9%, RORgamma inh 30.1%, TDP1 inh 9.1%, TDP1 cell CPT 18.4µM* and TDP1 cell noCPT 20.6µM*.
c1cn2c(Nc3ccc4c(c3)OCCO4)c(-c3ccc(N4CCOCC4)cc3)nc2cn1 was read as VP16 counter -17.2%, RORgamma inh 4.3%, TDP1 inh 10.3%, TDP1 cell CPT inconclusive and TDP1 cell noCPT -15.4%.
CCOC(=O)c1c(-c2ccccc2)oc2ccc(O)c(CN3CCN(C)CC3)c12 was read as VP16 counter -8.7%, RORgamma inh 0.9%, TDP1 inh 5.1%, TDP1 cell CPT 2.06µM* and TDP1 cell noCPT 2.31µM*.
`CCSc1nnc(NC(=O)c2ccc3ccccc3n2)s1` gave VP16 counter 0.708µM*, RORgamma inh 1µM*, TDP1 inh 9.8%, TDP1 cell CPT 18.4µM* and TDP1 cell noCPT inconclusive.
For O=C(Cc1cccs1)Nc1nc2c(s1)CCCC2 the results were VP16 counter -1.2%, RORgamma inh inconclusive, TDP1 inh 4.4%, TDP1 cell CPT inconclusive and TDP1 cell noCPT inconclusive.
`Cc1ccc(C)c2[nH]c(=O)c(CN(CCN3CCCC3)C(=O)Nc3ccc(F)cc3)cc12` gave VP16 counter -0.5%, RORgamma inh 26.3%, TDP1 inh 1.0%, TDP1 cell CPT inconclusive and TDP1 cell noCPT 14.6µM*.
Nc1ccc(C(=O)n2c3ccccc3c3ccccc32)cc1 was read as VP16 counter -6.0%, RORgamma inh -40.9%, TDP1 inh -2.5%, TDP1 cell CPT 1.84µM* and TDP1 cell noCPT 2.31µM*.
